Shown are actives, neighbours in structure and some others; about 11% of the full set was active somewhere.
HEK293 tox: cytotoxic compounds in HEK 293 cells; Potency, µM (doses to about 115 µM), inactives show at the highest dose activity change, negative = cytotoxicity, most hits filed as inhibitors; HEK 293 viability, ATP luminescence (CellTiter-Glo), 48-72 h; actives 6.6% (n = 94,000); active means well fitted curve in the direction sought with a large enough effect; inconclusive means small, poorly fitted or top-dose-only effect, or another doubt; inactive means no such curve, though single readings can be large; an effect the other way counts as inactive or inconclusive; further: on the % scale 0 is the no-effect control and ±100 the full control effect; nearly all actives have a fitted effect of over 60% in size
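HEK 293 seeded at 250 cells/well receive compound via pintool. After 48 or 72 hr at 37 degree Celsius, 5% CO2 and 95% humidity, CellTiter-Glo is dispensed and luminescence read following 10 min at room temperature.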
NIH3T3 tox: NIH 3T3 cell cytotoxicity | NIH 3T3 viability, CellTiter-Glo ATP luminescence, 48-72 h | actives 4.3% (n = 94,000) | Potency, µM (doses to about 96.7 µM), inactives show top-dose activity change, negative = cytotoxicity, most hits filed as inhibitors; active means well fitted curve in the direction sought with a large enough effect; inconclusive means small, poorly fitted or top-dose-only effect, or another doubt; inactive means no such curve, though single readings can be large; an effect the other way counts as inactive or inconclusive; further: on the % scale 0 is the no-effect control and ±100 the full control effect; nearly all actives have a fitted effect of over 55% in size
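First NIH 3T3 cells are plated at 400 cells/well; next compound is pinned in; then plates incubate 48 or 72 hr at 37 °C; finally CellTiter-Glo is added and luminescence read after 10 min.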
Luciferase inh: Photinus pyralis luciferase inhibition. P08659. purified P. pyralis luciferase, luminescence, biochemical. Potency, µM (top dose mostly 115 µM), hits mostly inhibitors. actives 2.5% (n = 76,000). AID 1347043; active means well fitted curve in the direction sought with a large enough effect; inconclusive means small, poorly fitted or top-dose-only effect, or another doubt; inactive means no such curve, though single readings can be large; an effect the other way counts as inactive or inconclusive; further: on the % scale 0 is the no-effect control and ±100 the full control effect; nearly all actives have a fitted effect of over 65% in size
Target sequence (P08659 whole entry, looked up): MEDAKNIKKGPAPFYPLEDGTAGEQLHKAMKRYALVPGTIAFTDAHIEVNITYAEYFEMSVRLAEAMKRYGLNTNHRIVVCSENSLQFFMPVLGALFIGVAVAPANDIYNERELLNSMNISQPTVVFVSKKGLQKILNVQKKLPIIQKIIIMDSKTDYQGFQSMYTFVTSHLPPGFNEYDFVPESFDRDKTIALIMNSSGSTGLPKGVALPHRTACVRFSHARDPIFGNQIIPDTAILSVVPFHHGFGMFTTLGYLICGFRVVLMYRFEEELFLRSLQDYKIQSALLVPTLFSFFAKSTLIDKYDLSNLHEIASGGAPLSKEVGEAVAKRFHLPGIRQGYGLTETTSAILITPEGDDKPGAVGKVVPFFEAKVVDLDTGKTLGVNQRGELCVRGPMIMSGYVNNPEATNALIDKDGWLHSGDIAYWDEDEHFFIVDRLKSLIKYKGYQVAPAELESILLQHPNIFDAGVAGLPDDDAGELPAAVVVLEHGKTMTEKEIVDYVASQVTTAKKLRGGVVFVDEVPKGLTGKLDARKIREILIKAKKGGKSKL
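Inhibitors were tested against purified firefly luciferase in a biochemical, low-substrate format (both substrates at 10uM) and luminescence measured with a CCD imager.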
NPR1 antag: human Npr1 receptor antagonism; P16066; HEK293 hNpr1 GloSensor cGMP, ANP-stimulated luminescence; Potency, µM (highest dose often 46.3 µM), for inactives: at the top dose activity change, negative = inhibition, hits mostly inhibitors; actives 1.6% (n = 76,000); AID 1347048; further: on the % scale 0 is the no-effect control and ±100 the full control effect; nearly all actives have a fitted effect of over 60% in size
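Compound pre-incubated 30 min at room temperature on GloSensor-loaded HEK293 cells stably carrying hNpr1 and the pGS-40F cGMP biosensor. Stimulation uses hNppA at 0.1 nM final; luminescence is taken at baseline and 20 min post-agonist.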
NPR1 antag cnf: confirmation of human Npr1 natriuretic peptide receptor antagonists. shares compounds with NPR1 antag. HEK293 hNpr1 cGMP GloSensor luminescence, ANP-stimulated. Potency, µM (top dose mostly 57.6 µM), for inactives: at the top dose activity change, negative = inhibition, usual class: inhibitors. actives 76% (n = 1,400). AID 1347044; further: nearly all actives have a fitted effect of over 70% in size
Npr2 selectivity: hNpr2 antagonism, selectivity versus Npr1 | shares compounds with NPR1 antag | AID 1347046 | actives 67% (n = 1,400) | Potency, µM (doses to about 57.6 µM), without a hit: top-dose activity change, negative = inhibition, usual class: inhibitors | HEK293 hNpr2 GloSensor cGMP luminescence, CNP-stimulated; further: nearly all actives have a fitted effect of over 70% in size
FLuc inh counter: counter-screen for Npr1 antagonists: firefly luciferase inhibitors | Potency, µM (highest dose often 57.6 µM), without a hit: at the top dose activity change, negative = inhibition, hits mostly inhibitors | purified FLuc enzyme, luminescence, Km substrate | actives 0.7% (n = 1,400) | shares compounds with NPR1 antag; active means well fitted curve in the direction sought with a large enough effect; inconclusive means small, poorly fitted or top-dose-only effect, or another doubt; inactive means no such curve, though single readings can be large; an effect the other way counts as inactive or inconclusive; further: 0% is about no effect
GloSensor ctrl: control cell line activity, Npr1 antagonist counter-screen; actives 69% (n = 1,400); shares compounds with NPR1 antag; Potency, µM (titrated, usually from 57.6 µM), inactives show at the highest dose activity change, negative = inhibition, most hits filed as inhibitors; HEK293 GloSensor cGMP, SNP-stimulated, luminescence; further: on the % scale 0 is the no-effect control and ±100 the full control effect; nearly all actives have a fitted effect of over 70% in size
The depositor's hits bear a star; i = inactive; ? = inconclusive; . = no result shown; [ ] = another dose, or the depositor's remark. Unless noted, the call rests on the fitted dose curve. Potency means the concentration at half of the fitted maximal effect.

SMILES	HEK293 tox	NIH3T3 tox	Luciferase inh	NPR1 antag	NPR1 antag cnf	Npr2 selectivity	FLuc inh counter	GloSensor ctrl
COc1ccc(CC(=O)NC2CCN(c3cc(-c4ccc(F)cc4)[nH]n3)C2)cc1OC (stereo not drawn)	?	?	i	12.6µM*	21.7µM*	21.7µM*	-1.0%	24.3µM*
O=C(C1CCN([S+](=O)([O-])c2cccc(C(F)(F)F)c2)CC1)N1CCC(N2CCOC2=O)CC1	-11.4%	-30.7%	.	.	.	.	.	.
O=C(c1cccc(Cl)c1)N1CCC(C(=O)N2CCC(c3nc4ncccc4[nH]3)CC2)C1 (stereo not drawn)	3.7%	-8.2%	.	.	.	.	.	.
CC(C)(C)c1ccc(C(=O)Nc2nc3c(s2)C[C@@H]2[C@](C)(CO)[C@H](O)CC[C@@]2(C)[C@@H]3CC(=O)NCc2ccco2)cc1	?	?	?	-6.0%	.	.	.	.
COC(=O)c1cccc(NC(=S)N[C@@H]2C=C[C@@H](c3c(C)nn(-c4ccccc4[N+](=O)[O-])c3C)C2)c1	39.8µM*	39.8µM*	i	12.6µM*	19.3µM*	?	-7.9%	24.3µM*
CCN(CC)C(=O)c1cc2c(s1)CCC(C(=O)O)C2 (stereo not drawn)	7.7%	-6.5%	i	1.8%	.	.	.	.
Cc1nn2c(c1-c1ccccc1OCc1ccccc1)N(C(=O)Cc1ccc3c(c1)OCO3)CCC2	79.4µM*	12.6µM*	i	8.91µM*	10.9µM*	6.11µM*	0.7%	-0.6%
OC1CC(c2cc(NCCCn3ccc4ccccc43)ncn2)C1 (stereo not drawn)	?	?	i	11.2µM*	19.3µM*	19.3µM*	0.2%	12.2µM*
COc1ccc(CC(=O)NC2CCN(c3cc(-c4ccc(F)cc4)[nH]n3)CC2)cc1OC	?	?	i	11.2µM*	21.7µM*	19.3µM*	-1.5%	21.7µM*
CC1CCN(C(=O)c2csc(N3CCN(c4ccc(Cl)cc4)CC3)n2)CC1	?	?	i	?	.	.	.	.
CNC(=O)C1CCN(c2nccc(Nc3ccc(OC)cc3)n2)CC1	-19.7%[172 µM]	?	.	.	.	.	.	.
O=C(NC1COC1)c1ccc2c(c1)C1(CCN(CC3CC3)C1)CN2Cc1ccccc1 (stereo not drawn)	?	-25.2%[138 µM]	i	2.6%[70.6 µM]	.	.	.	.
CN1CCN(C(=O)C2CCN(c3ccnc4ccnn34)CC2)CC1	-19.8%[172 µM]	?	.	.	.	.	.	.
Cc1ccccc1-c1cnc2[nH]cc(CC(=O)N3CCOCC3)c2c1	112µM*	-55.5%[138 µM]	i	2.82µM*	2.8µM*	4.44µM*	-0.7%[86.2 µM]	2.22µM*
COc1ccccc1CC(=O)N1CCN(C(=O)c2nnn3c2COC(c2ccc(C)cc2)C3)CC1 (stereo not drawn)	?	-32.9%	i	10µM*	19.3µM*	19.3µM*	2.3%	15.3µM*
O=C(N[C@H]1CCN2C(=O)c3ccccc3NC(=O)[C@H]12)c1cnccn1	2.0%[172 µM]	1.8%[138 µM]	i	6.7%[70.6 µM]	.	.	.	.
CC(C)(C)C(=O)N[C@H]1C[C@@H](Cc2cc(CN3CCN(c4ccccc4)CC3)on2)C1(C)C	?	-33.6%	i	11.2µM*	19.3µM*	17.2µM*	-1.4%	12.2µM*
CC(C)NC(=O)N[C@H]1C[C@@H](Cc2cc(CN3CCN(c4ccccc4)CC3)on2)C1(C)C	?	?	i	11.2µM*	19.3µM*	19.3µM*	-0.3%	17.2µM*
C[S+](=O)([O-])CCn1ncc2cc(OCC3CCN(c4ncc(F)cn4)CC3)ccc21	.	.	.	.	12.5µM*	?	3.0%[86.2 µM]	11.1µM*
CCOc1ccccc1NC(=O)N1CCC2(CCC2NC(=O)COC)CC1 (stereo not drawn)	-13.2%	-14.3%	.	.	.	.	.	.
CC1Oc2ccc(NC(=O)Cc3cccs3)cc2CN(Cc2ccc(Cl)cc2)C1=O (stereo not drawn)	?	39.8µM*	i	14.1µM*	27.3µM*	27.3µM*	3.1%	24.3µM*
O=C(c1ccc2nc[nH]c2c1)N1CCC(CO)(CCCc2ccccc2)CC1	25.1µM*	-22.8%	i	11.2µM*	24.3µM*	24.3µM*	6.2%	21.7µM*
CCOC(=O)[C@H]1C[C@]2(CCCCN(CCO)C2=O)N(C(=O)c2cccc(C#N)c2)[C@H]1c1ccco1	-27.1%	?	.	.	.	.	.	.
Cc1nn2c(c1-c1ccccc1Oc1ccccc1)N(Cc1cccc(C#N)c1)CCC2	8.91µM*	8.91µM*	i	3.16µM*	2.22µM*	4.44µM*	-3.4%[86.2 µM]	1.77µM*
O=C(OCc1ccccc1)N1CCCN(c2cc(C3CC(O)C3)ncn2)CC1 (stereo not drawn)	?	-27.0%	i	8.91µM*	15.3µM*	15.3µM*	5.1%	13.7µM*
SMILES	HEK293 tox	NIH3T3 tox	Luciferase inh	NPR1 antag	NPR1 antag cnf	Npr2 selectivity	FLuc inh counter	GloSensor ctrl
COc1cc(OC)cc(C(=O)N2CCCN(c3cc(-c4ccc(Br)cc4)[nH]n3)CC2)c1	39.8µM*	31.6µM*	i	11.2µM*	24.3µM*	21.7µM*	-1.7%	27.3µM*
CCc1ccc(NC(=O)C2CCN(c3cc(C(F)(F)F)ncn3)CC2)cc1	?	?	i	7.94µM*	10.9µM*	10.9µM*	-0.9%	9.68µM*
CCc1cc(N2CCOC(c3ccc4cc(OC)ccc4c3)C2)nc(C)n1 (stereo not drawn)	35.5µM*	?	i	11.2µM*	21.7µM*	21.7µM*	?	17.2µM*
CC(C)NC(=O)C1CCC(=O)N1C1CCN(C(=O)Cc2ccccc2F)CC1 (stereo not drawn)	-21.4%	-18.6%	.	.	.	.	.	.
O=C(NCc1ccccc1Cl)c1ccc2oc(-c3ccccn3)nc2c1	?	-28.7%	.	.	.	.	.	.
C=CCO[C@@H]1CCN2C(=O)c3cc(-c4ccccc4)ccc3NC(=O)[C@H]12	-25.8%[172 µM]	-25.8%[174 µM]	i	-8.7%[70.6 µM]	.	.	.	.
O=C(NCc1ccc(F)cc1)c1ccc2nc(-c3ccnc(Cl)c3)oc2c1	-21.6%[172 µM]	-13.2%[138 µM]	.	.	.	.	.	.
O=C(C1CCCN1C(=O)Nc1ccccc1)N1CCC(c2ccccc2)CC1 (stereo not drawn)	-18.6%	-24.8%	.	.	.	.	.	.
COc1cccc(-c2noc(CC3CCN(C(=O)c4ccc(N(C)C)cc4)CC3)n2)c1	?	-16.8%	i	10µM*	13.7µM*	15.3µM*	-18.5%	10.9µM*
COC(=O)NC1CCN(Cc2cccc(-c3ccccc3OC)c2)CC1	?	-26.7%	.	.	.	.	.	.

Bioassay records (PubChem BioAssay)
